This is an account of results in PubChem BioAssay (NCI).

Some test systems named below: MDA-MB-231 breast; OVCAR-5 ovarian; OVCAR-4 ovarian; OVCAR-3 ovarian; HS 578T breast; NCI/ADR-RES ovarian; BT-549 breast; MDA-MB-435 melanoma; SW-620 colon; MCF7 breast; HCT-116 colon; HCC-2998 colon; KM12 colon; LOX IMVI melanoma; IGROV1 ovarian; T-47D breast; HT29 colon; SK-OV-3 ovarian.
Common to all, as to test: NCI-60 one-dose screen, 48 h (100 = growth as untreated, 0 = no growth, -100 = all killed)
Holding throughout (settings): 10 µM

About 83,000 compounds went through this panel and 20% of them were active in at least one assay; those are over-represented in the sample as a whole.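 Cell lines were cultured in 96-well plates, exposed to a single compound concentration, and assessed for percent growth 48 hours later.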 Unmarked numbers belong to inactive results. Active and inactive are the calls of the source. How the source made its calls: active means growth percent below 10; inactive means the rest.

Regarding `COc1ccc2[nH]cc(-c3nc(N)nnc3-c3cn(C)c4ncc(Br)cc34)c2c1`, the growth is 21% with MDA-MB-231 breast; 20.6% in the assay on OVCAR-5 ovarian; 37.4% in the assay with OVCAR-4 ovarian; -0.754% (active) in the assay with OVCAR-3 ovarian; 28.2% in the assay with HS 578T breast; 12.5% in the assay with NCI/ADR-RES ovarian. Besides, the growth in the assay with BT-549 breast was -38.5% (active); with MDA-MB-435 melanoma, -38.8% (active); with SW-620 colon, 17.8%; with MCF7 breast, 4.79% (active); with HCT-116 colon, 1.45% (active); in the assay with HCC-2998 colon, 11.8%. Moreover, in the assay on KM12 colon, the growth was 5.71% (active).
With `COc1ccc(Cn2cc(C#N)c(N)c2C(C)=O)c(OC)c1`, the growth is 101% with MDA-MB-231 breast; 99.6% in the assay with LOX IMVI melanoma; 112% in the assay on OVCAR-5 ovarian; 110% in the assay with OVCAR-4 ovarian; 112% in the assay with IGROV1 ovarian; 105% with OVCAR-3 ovarian. Further, the growth in the assay on HS 578T breast is 111%; with NCI/ADR-RES ovarian, 102%; with T-47D breast, 106%; in the assay with MDA-MB-435 melanoma it was 108%; in the assay with SW-620 colon, 106%; in the assay on MCF7 breast, 101%. For the same compound, the growth was 99.2% with HCT-116 colon, 106% in the assay with HCC-2998 colon and 106% in the assay on KM12 colon.
With `COc1ccc(NCc2cn(-c3ccc(C(=O)O)cc3)nc2-c2ccc(F)cc2)cc1C(F)(F)F`, the growth in the assay with MDA-MB-231 breast is 82.6%; in the assay with HT29 colon, 51%; with LOX IMVI melanoma, 43.8%; in the assay with OVCAR-5 ovarian it was 72.4%; in the assay with OVCAR-4 ovarian, 57.2%; in the assay on OVCAR-3 ovarian it was 53.4%. Besides, the growth with HS 578T breast is 48.7%; with NCI/ADR-RES ovarian, 64.4%; with MDA-MB-435 melanoma, 36.8%; in the assay with SW-620 colon, 60.1%; in the assay on MCF7 breast, 30.5%; in the assay with HCT-116 colon, 39.5%. Besides, the growth with HCC-2998 colon is 51.7%; in the assay on KM12 colon, 24.1%.
In the case of `O=C(CN1CCN(c2ncnc3c2cnn3-c2ccccc2)CC1)Nc1ccc(Br)cc1`, the growth was 66.7% with MDA-MB-231 breast; 78.2% in the assay on OVCAR-5 ovarian; 56.5% in the assay on OVCAR-4 ovarian; 76.7% in the assay with SK-OV-3 ovarian; 60.6% with OVCAR-3 ovarian; 70.7% with HS 578T breast. The growth in the assay on NCI/ADR-RES ovarian was 56.1%; in the assay with MDA-MB-435 melanoma, 53.2%; in the assay on SW-620 colon, 78.1%; in the assay with MCF7 breast, 36.8%; in the assay with HCT-116 colon, 52.5%; in the assay with HCC-2998 colon, 78.8%. The growth in the assay with KM12 colon is 57.5%.
Take `COc1ccc(Cc2nn(CC(=O)N/N=C/c3ccc(Br)cc3)c(=O)c3c(C)noc23)cc1`: the growth in the assay on MDA-MB-231 breast is 21.1%; in the assay with LOX IMVI melanoma it was 25.9%; in the assay on OVCAR-5 ovarian, 59%; in the assay on OVCAR-4 ovarian it was -44% (active); in the assay with OVCAR-3 ovarian, 28.5%; in the assay with HS 578T breast, 2% (active). Moreover, the growth in the assay on NCI/ADR-RES ovarian was 41.1%; in the assay on MDA-MB-435 melanoma, 54.1%; in the assay with SW-620 colon, 48.8%; with MCF7 breast, 40.4%; in the assay with HCT-116 colon, 0.469% (active); in the assay on HCC-2998 colon, 73.8%. Besides, the growth in the assay on KM12 colon was 60.7%.
Regarding `Fc1ccc(-c2csc(Nc3cccc(Nc4nc(-c5ccc(F)cc5)cs4)c3)n2)cc1`, the growth in the assay on MDA-MB-231 breast is 64.6%; in the assay with OVCAR-5 ovarian, 65.5%; with OVCAR-4 ovarian it was 55.7%; in the assay on SK-OV-3 ovarian, 86.8%; in the assay on OVCAR-3 ovarian, 57.5%; with HS 578T breast it was 69.3%. In addition, the growth was 63.7% in the assay with NCI/ADR-RES ovarian; 7.43% (active) with T-47D breast; 63.1% in the assay with MDA-MB-435 melanoma; 70.3% with SW-620 colon; 24.7% in the assay with MCF7 breast; 57.7% in the assay on HCT-116 colon. Besides, the values for the growth with HCC-2998 colon and in the assay on KM12 colon were 35.2% and 37.6%, respectively.
On to `C#C[C@]1(O)CC[C@H]2[C@@H]3CC=C4c5sc(Nc6ccc(N(C)C)cc6)nc5CC[C@]4(C)[C@H]3CC[C@@]21C`, for which the growth in the assay with MDA-MB-231 breast was -10.7% (active); in the assay on OVCAR-5 ovarian it was 21.7%; with OVCAR-4 ovarian, 36.1%; in the assay with IGROV1 ovarian, 9.97% (active); with OVCAR-3 ovarian, 2.6% (active); in the assay with HS 578T breast it was -7.74% (active). The growth is 9.68% (active) with NCI/ADR-RES ovarian; 28.6% in the assay on T-47D breast; 5.17% (active) with MDA-MB-435 melanoma; 4.36% (active) in the assay on SW-620 colon; -36.2% (active) with MCF7 breast; -77.9% (active) in the assay with HCT-116 colon. For the same compound, the growth with HCC-2998 colon is 33.4%; in the assay with KM12 colon, 2.83% (active).
Take `COC(=O)CNC(=O)COc1c(OC)c(OC)cc2oc(-c3cccc(C(=O)Nc4ccc(Cl)cc4)c3)cc(=O)c12`: the growth with MDA-MB-231 breast was -1.24% (active); in the assay on HT29 colon it was 58.4%; with LOX IMVI melanoma, -33.2% (active); in the assay on OVCAR-5 ovarian, 90.7%; with OVCAR-4 ovarian, 6.23% (active); with OVCAR-3 ovarian, 55.6%. Also, the growth in the assay on HS 578T breast is -3.95% (active); in the assay on NCI/ADR-RES ovarian, 47.5%; in the assay on T-47D breast it was 37.9%; with MDA-MB-435 melanoma it was 28.5%; in the assay on SW-620 colon it was 51.4%; in the assay on MCF7 breast, 22.5%. Moreover, the growth in the assay on HCT-116 colon is 43.8%; with HCC-2998 colon, 74.2%; in the assay on KM12 colon, 41.5%.
`Cc1ccc(S(=O)(=O)N2CCN(S(=O)(=O)c3oc(-c4ccccc4)nc3C#N)CC2)cc1`: the growth in the assay on MDA-MB-231 breast is 100%; with OVCAR-5 ovarian, 91.1%; in the assay on OVCAR-4 ovarian, 71.8%; in the assay on OVCAR-3 ovarian, 92.5%; in the assay with HS 578T breast, 95.2%; in the assay with NCI/ADR-RES ovarian, 83%. Further, the growth with MDA-MB-435 melanoma is 77.6%; with SW-620 colon it was 90%; in the assay on MCF7 breast, 47.6%; with HCT-116 colon, 84.6%; in the assay on HCC-2998 colon, 106%; with KM12 colon, 82.5%.
Take `CCOC(=O)c1ccc(NC(=O)CSC(CC(=O)c2sc(Nc3ccccn3)nc2C)c2ccccc2F)cc1` (configuration not stated): the growth is 10.5% in the assay with MDA-MB-231 breast; -76.8% (active) in the assay on LOX IMVI melanoma; -6.86% (active) in the assay with OVCAR-5 ovarian; 41.1% with OVCAR-4 ovarian; 6.5% (active) in the assay on OVCAR-3 ovarian; 8.86% (active) with HS 578T breast. Also, the growth in the assay with NCI/ADR-RES ovarian is 10.5%; in the assay on T-47D breast it was 13.1%; with MDA-MB-435 melanoma, -10.7% (active); with SW-620 colon it was 0.242% (active); with MCF7 breast, -17.3% (active); in the assay on HCT-116 colon, 1.05% (active). The growth in the assay with HCC-2998 colon was -7.21% (active); in the assay on KM12 colon, -50.8% (active).
